Bioassay records (PubChem)
HIF-2a inh: inhibitors of HIF-2a; inhibition, % at 18.8 µM; hit rate 0.72% among 360,000; 786-0 RCC cells HIF-2a reporter, luciferase luminescence, overnight; AID 624352;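 active means inhibition of the luminescence signal of 40% or more relative to plate controls, in a single-dose primary screen at 18.75 µM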
KKLEB cytotox: reduces viability of KKLEB cystic fibrosis airway cells; KKLEB CF airway cells viability, ATPlite luminescence, overnight; active compounds read low; cells stimulated with P. aeruginosa culture filtrate; activity change (cytotoxicity), % at 5 µM; hit rate 0.36% among 360,000;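 active means corrected activity change at or below -50% at 5 µM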
CF NFkB inh: inhibitors of cystic fibrosis induced NF-kB. hit rate 0.86% among 360,000. KKLEB NF-kB-GFP reporter, PAF-induced, GFP fluorescence overnight. inhibition, % at 5 µM;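 active means at least 50% inhibition at 5 µM, scaled per plate between neutral and stimulator controls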;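 further: PAF is a Pseudomonas aeruginosa culture filtrate used as stimulus; plate controls were PAF-stimulated DMSO wells for no effect and unstimulated DMSO wells for full effect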
TWEAK-Fn14 inh: TWEAK-Fn14 signaling inhibition; TWEAK-stimulated Fn14 reporter cells, luciferase luminescence, 8 h; inhibition, % at 10 µM; hit rate 2% among 360,000; AID 1159606; in the data active means inhibition above about 50%
TROY NFkB inh: inhibitors of TROY-dependent NF-kB signaling | Q293 LMP1-TROYcd NF-kB luciferase reporter, 4 h | inhibition, % at 10 µM | hit rate 0.98% among 360,000 | AID 1347056;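 active means compounds whose plate-normalised and pattern-corrected inhibition of the luciferase reporter signal at the single screening dose is 50% or more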
Peg3 prom inh: inhibitors of Peg3 promoter; hit rate 1.7% among 360,000; AID 588405; inhibition, % at 20 µM; HeLa PEG-Prom luciferase reporter, luminescence, overnight;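 active means inhibition of at least 50% at 20 µM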
The depositor's hits bear a star; · = not tested or not shown. An excerpt weighted towards active compounds, which were near 4% of everything screened.

SMILES	HIF-2a inh	KKLEB cytotox	CF NFkB inh	TWEAK-Fn14 inh	TROY NFkB inh	Peg3 prom inh
CC1CN(S(=O)(=O)c2ccc(NC(=O)c3cc(-c4ccccc4O)n[nH]3)cc2)CC(C)O1 (configuration not stated)	-11	5	8	37	62*	28
C=CCOc1ccc(CN(C)CC(O)COc2ccc(CCC(C)=O)cc2)cc1 (configuration not stated)	6	3	-3	55*	6	23
Cc1cc(=O)oc2ccc(OC(=O)c3cccc(S(=O)(=O)N4CCOCC4)c3)cc12	0	0	-2	101*	39	-10
Cc1csc2nc(CNC(=O)c3cccc(C(F)(F)F)c3)cn12	9	-3	3	97*	·	22
Cc1cccc[n+]1CCCCCCCCCC[n+]1ccccc1C	8	0	6	-12	3	-4
Cc1cc(C)cc(N(C(=O)c2nsc(Cl)c2Cl)C(C(=O)NC2CCCC2)c2ccc(O)cc2)c1 (configuration not stated)	8	-5	13	20	23	60*
O=C(CSc1nc2ccc(NC(=O)c3ccccc3C(=O)O)cc2s1)Nc1ccc(F)c([N+](=O)[O-])c1	-37	-12	-23	-17	-26	-103
CC(C)c1cccc(-c2ccc3c(c2)S(=O)(=O)c2cccc(C(=O)NCc4ccccc4)c2C3=O)c1	7	-19	26	-50	15	43
CCn1cc(C(=O)NCc2cccs2)c(=O)c2ccc(C)nc21	-5	-2	-6	4	-6	14
CCc1ccccc1OCC(=O)Nc1nc(-c2cccnc2)cs1	-11	-16	-4	-39	61*	31
O=C(NCCN1CCC(n2c(=O)[nH]c3ccccc32)CC1)c1ccc(C(F)(F)F)cc1C(F)(F)F	-15	·	·	32	20	·
COC(=O)Cn1c2ccc(OC)cc2c2nc3ccccc3nc21	6	-2	-1	5	-40	23
C[C@H]1CN([C@@H](C)CO)C(=O)CCCn2nncc2CO[C@@H]1CN(C)C(=O)Nc1cccc2ccccc12	12	2	-19	53*	48	-12
CC(C)CC(=O)Nc1nc(-c2ccc(S(=O)(=O)N3CCOCC3)cc2)cs1	10	-6	-14	6	16	-1
N#Cc1nc(Cl)c(Cl)c(NN)c1Cl	21	-16	24	-16	62*	12
Cc1ccccc1-n1c(-c2ccco2)n[nH]c1=S	2	-10	10	10	7	6
O=C(Nc1ccc(N2CCN(c3ncccc3C(F)(F)F)CC2)nc1)c1cccs1	7	-5	8	96*	82*	104*
c1ccc(-c2noc(-c3ccco3)n2)nc1	-98	1	2	53*	-16	-131
O=C(c1cccc(Cl)c1)N1CCN(c2ccc3c(c2)C2CC3CCN2C(=O)OCc2ccccc2)CC1 (configuration not stated)	-162	-6	21	2	-6	-151
CC(CCC(=O)NN)C1CCC2C3CCC4CC(O)CCC4(C)C3CCC12C (configuration not stated)	5	7	-26	-17	24	-19
COc1ccc(/C=C2\SC(=S)N(CCCC(=O)N3CCOCC3)C2=O)cc1	68*	-6	0	95*	-17	-15
CCOc1ccc(/C=N/n2cnnc2)cc1	9	9	3	-13	11	13
CN(C)c1cccc(NC(=O)C2Cc3c(-c4ccc(Cl)cc4)ccnc3O2)c1 (configuration not stated)	17	-12	-12	20	24	22
c1ccc(CNc2nc(NCc3ccccc3)c3sccc3n2)cc1	-12	-12	-22	39	58*	-5
Cc1nn(-c2ccccc2)c(C)c1/C=N/NC(=O)c1cc(-c2ccccc2)n[nH]1	2	-21	64*	11	2	-11
SMILES	HIF-2a inh	KKLEB cytotox	CF NFkB inh	TWEAK-Fn14 inh	TROY NFkB inh	Peg3 prom inh
O=C(CCC(=O)OCC(F)(F)C(F)F)Nc1ccc(F)cc1F	20	-12	-8	-1	-9	12
O=C(c1cccs1)c1no[n+]([O-])c1C(=O)c1cccs1	63*	-94*	93*	6	-9	93*
Cc1nc(-c2coc3cc(O)c(C)cc3c2=O)cs1	-121	0	-13	65*	34	-24
CCOc1ccccc1Nc1nc(-c2sc(NC(=O)c3cccc(Cl)c3)nc2C)cs1	-90	4	-13	64*	2	-93
Nc1c(C(=O)NCc2ccco2)c2nc3ccccc3nc2n1CCc1ccccc1	-44	-1	-19	72*	66*	16
Cc1cc(/C=C\c2ccc3cc(N(C)C)ccc3[n+]2C)c(C)n1-c1ccccc1	28	-14	-37	44	0	64*
COc1ccc(C(=O)/C=C/Nc2cc(C)ccn2)cc1	-46	-16	8	75*	6	-46
COc1ccc(/C=C2\SC(=O)N(CC(=O)Nc3cccnc3)C2=O)cc1OC	17	3	-16	-4	20	8
COc1ccc(-c2cc3nc(NCCCN(C)C)n(C)c(=O)c3s2)cc1OC	-15	3	-18	-26	-2	-24
Cc1ccc(C(=O)n2nc(-c3cccnc3)nc2N)cc1	20	10	0	22	64*	2
COc1ccc(OC)c(S(=O)(=O)Nc2ccc(O)c3ccccc23)c1	4	-15	64*	-3	12	67*
Cc1ccc2c(c1)N(CC(=O)NCCCN1CCCC1)C(=O)CO2	8	0	12	-18	6	-1
CCOC(=O)[C@@H]1[C@H]2COc3cc(OC)ccc3[C@@H]2N2C(=O)N(c3ccc(C(F)(F)F)cc3)C(=O)[C@@]12C	9	2	-5	-10	2	13
COc1ccc(-c2nnc(N(C)C(=O)c3ccno3)s2)cc1	-178	4	-9	50*	·	-220
CCOC(=O)c1c(NC(=O)c2ccco2)n(C2CCCCC2)c2nc3ccccc3nc12	13	-14	23	88*	71*	27
COc1cc(/C=N/n2cnnc2)ccc1OC(=O)c1cccnc1	16	6	0	4	42	17
CN(C(=O)c1cccc(NC(=O)Cc2ccc(NC(=O)C3CCN(C(=O)C4CCC4)CC3)cc2)c1)C1CC1	-9	11	5	4	-14	-19
CS(=O)(=O)c1ccccc1C(=O)Nc1ccc(-c2nc3ccccc3[nH]2)cc1	-194	4	-5	-19	-68	-243
Cc1ccccc1NC(=O)c1cccc(N2C(=O)C3C4CC(C(Br)C4Br)C3C2=O)c1 (configuration not stated)	25	-3	8	-3	-4	15
CCOC(=O)[C@]12CCC=C1N(Cc1cccc3ccccc13)C(=O)[C@H](CC(=O)NCc1ccc(OC)c(OC)c1)C2	-29	·	·	61*	34	·
CCC(=O)c1ccc(N2CCN(C(=O)COc3ccc(F)cc3)CC2)c(F)c1	-6	15	-6	81*	·	0
